Screens: PubChem BioAssay, National Center for Advancing Translational Sciences (NCATS)
D1 potentiator: potentiators of human D1 dopamine receptor. HEK293 TREx D1 cells, calcium flux, dopamine EC20 potentiation. AID 504651. potentiation, % at 10 µM. hit rate 0.036% among 360,000; in the data active means potentiation above about 30%
D1 agonist: human D1 receptor agonism | HEK293 T-REx D1 cells, calcium flux, agonist mode | activation, % at 2 µM | hit rate 1% among 360,000 | AID 504660
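Agonism was scored from calcium flux recorded over 180 s (1 read/s) after pintool compound addition, following a 10-cycle baseline. Cells were inducible force-coupled HEK293 TREx D1, plated overnight at 30 C and loaded with no-wash calcium dye.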
D1 antag: antagonists of human D1 dopamine receptor | P21728 | HEK293 TREx D1 cells, calcium flux, dopamine EC80; active compounds read low | activity change, negative = inhibition, % at 10 µM | hit rate 3.2% among 360,000 | AID 504652; in the data active means activity change below about -30%
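Tetracycline-induced HEK293 T-REx cells with force-coupled D1 receptor were loaded with a no-wash calcium dye. Compound was added after a 10 s baseline and read kinetically for 180 s; EC80 dopamine was then added and calcium flux followed another 180 s.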
TRHR ag: activates the human TRH receptor; P34981; TRHR cells, calcium flux fluo-8, FDSS agonist mode; activation, % at 2 µM; hit rate 0.18% among 360,000; AID 493084
Target sequence (P34981 whole entry, looked up): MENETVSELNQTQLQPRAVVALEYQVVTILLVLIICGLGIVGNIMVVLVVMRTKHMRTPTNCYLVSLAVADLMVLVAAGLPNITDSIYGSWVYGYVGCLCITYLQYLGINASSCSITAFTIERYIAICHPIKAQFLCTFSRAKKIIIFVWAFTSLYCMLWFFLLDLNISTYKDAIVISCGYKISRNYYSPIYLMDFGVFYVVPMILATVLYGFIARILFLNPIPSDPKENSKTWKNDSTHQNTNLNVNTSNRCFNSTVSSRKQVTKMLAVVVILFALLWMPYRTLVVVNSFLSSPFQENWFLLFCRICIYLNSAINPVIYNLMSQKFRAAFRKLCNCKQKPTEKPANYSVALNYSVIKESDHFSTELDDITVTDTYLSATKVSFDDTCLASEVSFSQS
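Read-out: compound-evoked intracellular calcium rise in TRHR cells, fluo-8 dye, kinetic FDSS fluorescence at 1 s/cycle following a 10-cycle baseline. Cells cultured overnight before dye loading (30 min–1.5 h, RT).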
TRHR enhancer: allosterically enhances the human TRH receptor. hit rate 0.66% among 360,000. TRHR cells, fluo-8 calcium fluorescence, EC20 TRH enhancement. enhancement, % at 2 µM. AID 493056. P34981; in the data active means enhancement above about 30%
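Enhancer read-out: after compound pinning and an initial kinetic agonist-mode read, an EC20 of TRH (10 nM final) was injected and fluo-8 calcium signal (Ex 480/Em 530) followed at 1 s/cycle for 100 cycles in TRHR-expressing cells.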
Large screens that a line does not name were inactive. Compounds with a hit are over-represented: about 4.6% of the library has one in this group of screens. Unless noted, no stated cut-off is given here; in the data, active means activation above about 30%; inactive means the rest.

Cc1nn(CC(=O)NCc2ccco2)c(=O)c2cc3ccccc3n12	none
COc1cccc(C(=O)N(Cc2cccnc2)c2nc3c(OC)ccc(C)c3s2)c1OC	none (no result: D1 antag)
CCCCn1nc(C(=O)NCC(c2cccs2)N2CCOCC2)c2ccccc2c1=O (configuration not stated)	none (no result: D1 potentiator)
Cc1c(C(=O)Nc2cccc(Cl)c2)sc2nc3n(c(=O)c12)N=C(c1cccc(Br)c1)CS3	none
CCN(C(=O)CSc1nc2ccccc2nc1Cc1cccc(OC)c1)c1cccc(C)c1	none
OC(COc1ccc2cc(Br)ccc2c1)CN1CCCC1 (configuration not stated)	D1 agonist 68, D1 antag -66
Cc1ccc(NC(=O)CSCC(=O)Nc2ccc(N3CCOCC3)c(Cl)c2)cc1	D1 antag -34
O=C(Nc1ccc(OC(F)(F)F)cc1)C1CC(c2ccc(F)cc2)=NO1 (configuration not stated)	D1 antag -35.3
Cc1cc(C)cc(-n2c(SCC(=O)NC3CCCCC3)nc3c([nH]c4ccccc43)c2=O)c1	none
Cc1ccc(NC(=O)N(Cc2nc3ccccc3c(=O)[nH]2)Cc2cccs2)cc1	D1 antag -46
CSCCC(NC(=O)c1ccc(Cl)cc1)C(=O)OCC(=O)c1ccc[nH]1 (configuration not stated)	D1 antag -35
O=C(Nc1ccccc1)c1nnsc1S(=O)c1ccc(Cl)cc1 (configuration not stated)	D1 antag -41
Cn1nnnc1Sc1ncnc2scc(-c3ccccc3S(C)(=O)=O)c12	none
COc1ccc(-c2nn(-c3ccccc3)cc2/C=N/NS(=O)(=O)c2ccccc2)cc1	none
Cc1sc2ncn(CC(=O)NCC(=O)N(C)C3CCCCC3)c(=O)c2c1C	D1 antag -34.4
Cc1ccc(NC(=O)c2nc(S(=O)(=O)Cc3ccccc3C)ncc2Cl)cc1C	D1 antag -40.4
COc1ccc(-c2csc3nc(-c4ccccc4C)oc(=O)c23)cc1OC	none
Cc1ccc(NC(=O)CSc2nc(-c3ccco3)cc(C(F)(F)F)n2)cc1	D1 antag -35
Cc1noc(C)c1CSCC(=O)Nc1nc(-c2ccc(F)c(F)c2)cs1	D1 antag -43
O=C(Nc1ccc(F)cc1)c1cccnc1NCCc1ccccc1	D1 antag -33.2
O=[N+]([O-])c1ccc(N/N=C/c2sc(N3CCOCC3)nc2-c2ccccc2)c(S(=O)(=O)Nc2ccc(Cl)cc2)c1	D1 agonist 62, D1 antag -35
COc1ccc(NC(=O)NCCN2CCN(c3cc(OC)ccc3OC)CC2)cc1	none
Cc1ccc(NC(=O)C(=O)NCC(c2ccc3c(c2)OCO3)N2CCOCC2)cc1C (configuration not stated)	none
Cc1[nH]n(-c2ccccc2)c(=O)c1N=Nc1cccc(C(=O)O)c1	D1 antag -36.6
COc1cc(O)c(C(CCN2CCOCC2)c2ccc(N(C)C)cc2)c(OC)c1 (configuration not stated)	none
COc1cc2c(c(O)c1OC)-c1c(cc(OC)c(OC)c1OC)C[C@@H](C)[C@@H](C)C2	D1 antag -40.1
COCc1cc(C)nc2sc3c(c12)NC(c1ccc(O)cc1)N(c1ccc(C)cc1)C3=O (configuration not stated)	none
COc1ccc(CC(=O)Nc2ccc(S(=O)(=O)Nc3ncccn3)cc2)cc1	none
O=C(CSc1nnc(Cc2ccccc2)n1Cc1ccccc1)NCc1ccco1	none
CCN1CCN(Cc2ccc(OCc3ccccc3)c(OC)c2)CC1	none
Cc1noc(C(=O)Nc2c(C)nn(Cc3ccccc3)c2C)c1Cl	D1 antag -51
O=C(Cn1cc2c(n1)CCCC2)NCCCN1CCN(Cc2ccccc2)CC1	none
CCSc1ncc(/C=N/Nc2ccc([N+](=O)[O-])cc2)n1C	D1 agonist 37
COc1ccc(S(=O)(=O)N2CCN(Cc3ccc(Cl)cc3)CC2)cc1	none
O=C1CC(c2ccc(Cl)cc2)c2cc3c(cc2N1)OCCO3 (configuration not stated)	none
O=c1c2cc3c(cc2n(Cc2ccccc2)c(=O)n1Cc1nc(-c2ccccc2)no1)OCO3	none
O=C(Nc1ccc2ncccc2c1)Nc1ccc2ncccc2c1	D1 antag -36
